The panel holds about 83,000 compounds, 20% with a hit somewhere; the sample as a whole holds those more often.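 The test compound was applied at a single concentration to cells in 96-well plates for 48 hours, and percent growth was recorded.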 A number with no mark means an inactive call. The source made the active and inactive calls. The calls were made as follows: active = growth percent below 10; inactive = the rest.
Key:
Assay in all cases: NCI-60 one-dose screen, 48 h (100 = growth as untreated, 0 = no growth, -100 = all killed)
Details in all cases: 10 µM unless noted
NCI-H23 lung = system: NCI-H23 lung
NCI-H226 lung = system: NCI-H226 lung
NCI-H322M lung = system: NCI-H322M lung
HOP-62 NSCLC = system: HOP-62 NSCLC
NCI-H460 lung = system: NCI-H460 lung
NCI-H522 lung = system: NCI-H522 lung
A549/ATCC NSCLC = system: A549/ATCC NSCLC
786-0 renal = system: 786-0 renal
COLO 205 colon = system: COLO 205 colon
DU-145 prostate = system: DU-145 prostate
K-562 leukemia = system: K-562 leukemia
MALME-3M melanoma = system: MALME-3M melanoma
MDA-MB-231 breast = system: MDA-MB-231 breast
RXF 393 renal = system: RXF 393 renal
SF-268 CNS = system: SF-268 CNS
SF-295 CNS = system: SF-295 CNS
SF-539 CNS = system: SF-539 CNS
UACC-257 melanoma = system: UACC-257 melanoma
M14 melanoma = system: M14 melanoma

| Compound | growth (NCI-H23 lung) | growth (NCI-H226 lung) | growth (NCI-H322M lung) [%] | growth (HOP-62 NSCLC) | growth (NCI-H460 lung) | growth (NCI-H522 lung) | growth (A549/ATCC NSCLC) | growth (786-0 renal) | growth (COLO 205 colon) | growth (DU-145 prostate) | growth (K-562 leukemia) | growth (MALME-3M melanoma) | growth (MDA-MB-231 breast) | growth (RXF 393 renal) | growth (SF-268 CNS) | growth (SF-295 CNS) | growth (SF-539 CNS) | growth (UACC-257 melanoma) | growth (M14 melanoma) |
| --- | --- | --- | --- | --- | --- | --- | --- | --- | --- | --- | --- | --- | --- | --- | --- | --- | --- | --- | --- |
| COc1cc(OC)c2c3nc4cc(C)c(C)cc4nc3n(CCN(C)C)c2c1 | 67.4% | 72.4% | 73.3 | 70.9% | 53.7% | 56.2% | 8.98% (active) | 50.7% | 48.4% | 60.4% | 1.64% (active) | -36.1% (active) | 38% | -18.4% (active) | 86.2% | 53.7% | -83.5% (active) | 101% | 47.9% |
| Cc1cc2nc3c([nH]c2cc1C)c1ccc(=O)cc1n3CCN(C)C | 38.8% | 59% | 39.9 | 43.2% | 2.91% (active) | 19.8% | 28.4% | 49.1% | 10.8% | 28.8% | 9.48% (active) | 27.2% | 38.7% | 57.8% | 61% | 27% | 26.4% | 64% | 43.8% |
| Cc1ccc(C2=NN(c3nc(-c4cc5ccccc5oc4=O)cs3)C(c3ccc(C)cc3)C2)cc1 (stereo not given) | 95.6% | 88.8% | 102 | 91.2% | 120% | 100% | 109% | 110% | 111% | 113% | 101% | 91.6% | 84.4% | 103% | 120% | 99.6% | 93.9% | 112% | 106% |
| COc1c(F)ccc(C(=O)Nc2ccc3nc(NC(=O)C4CCCN(S(=O)(=O)c5ccc(Br)s5)C4)sc3c2)c1F (stereo not given) | 82.7% | 75.1% | 97.9 | 104% | 86.5% | 74.2% | 79.7% | 61.5% | 101% | 88% | 68.9% | 88.9% | 81.6% | 36.1% | 64.1% | 69.3% | 78% | 88.7% | 89.7% |
| COc1c(F)ccc(C(=O)Nc2ccc3nc(NC(=O)C4CCCN(S(=O)(=O)c5ccc(C#N)cc5)C4)sc3c2)c1F (stereo not given) | 88.9% | 90.3% | 101 | 104% | 96.8% | 85.7% | 91.6% | 75.5% | 96.9% | 95.7% | 62.6% | 97.5% | 99.1% | 46.7% | 93.5% | 90.1% | 73.1% | 87.1% | 92.7% |
| COc1ccc(-c2nc3cc(C)ccc3n2CC(=O)N=Nc2c(O)[nH]c3ccc(Br)cc23)cc1 | -45.5% (active) | -13.4% (active) | 14.2 | -49.7% (active) | 8.15% (active) | 25% | -68.6% (active) | 25.6% | -47.2% (active) | 16.1% | 9.75% (active) | -59.4% (active) | -28.1% (active) | -52.7% (active) | 23% | -61.4% (active) | -67.1% (active) | 1.58% (active) | -58.2% (active) |
| Cc1ccc(S(=O)(=O)c2nc(S(=O)(=O)c3ccc(C)cc3)c(Cl)s2)cc1 | 36.8% | 1.5% (active) | 89.7 | 105% | 41.5% | -89.5% (active) | 92.8% | -49.6% (active) | -78.6% (active) | -22.5% (active) | 5.15% (active) | -90.4% (active) | -54.5% (active) | -76.9% (active) | 108% | 94% | -62% (active) | 67.2% | 23.7% |
| N=C1N=C(SCc2nc3ccccc3[nH]2)NC(=O)/C1=C/c1ccc(Cl)cc1 | 98.8% | 95.1% | 103 | 102% | 102% | 92.7% | 109% | 118% | 110% | 110% | 110% | 96.4% | 92.8% | 113% | 112% | 103% | 102% | 106% | 108% |
| Cc1ccc(C2CC(c3ccc(S(=O)(=O)NCCNc4nc(Nc5ccc(F)cc5)nc(N(C)C)n4)cc3)=Nc3c(N)nc(N)nc3N2)cc1 (stereo not given) | 65.3% | 62.7% | 70.2 | 87.7% | 38.2% | 58.5% | 68.4% | 42% | 54.8% | 76% | 8.57% (active) | 54.3% | 32.5% | 27.2% | 57.7% | 48% | -44% (active) | 75.4% | 41.5% |
| CNS(=O)(=O)c1ccc(Nc2ccc(C(F)(F)F)cc2)c(-c2cn(C)cn2)c1 | 72.9% | 48.8% | 59.1 | 95.3% | 33.7% | 36.5% | 37.1% | 61.2% | 53.1% | 62.3% | 21.5% | 68.1% | 60.3% | 52.1% | 41.5% | 43.7% | 64.4% | 64% | 49.8% |
| CCCCCCCS(=O)(=O)N1CCCC(C(=O)Nc2nc3ccc(NC(=O)c4ccc(F)c(OC)c4F)cc3s2)C1 (stereo not given) | 27.3% | 31.8% | 77.7 | 60.8% | 69.7% | 24.7% | 60.5% | 50% | 82.9% | 63.5% | 61.8% | 35.4% | 14.7% | -48.1% (active) | 63.1% | 48.7% | 25.8% | 69% | 72.5% |
| Cn1cc(-c2cc(N)n3nc(-c4c[nH]c5ccccc45)cc3n2)c2cccnc21 | 47.6% | 71.2% | 44.7 | 62.6% | 2.29% (active) | 31.3% | 51.7% | -81.3% (active) | 40.2% | 38.2% | 6.08% (active) | -27.3% (active) | -9.34% (active) | 29.6% | 81.6% | -4.84% (active) | -81.5% (active) | 92.3% | -48.1% (active) |
| Cc1ccc(-c2nc(Nc3ccccc3S(N)(=O)=O)c3ccccc3n2)cc1 | 68.2% | 59.1% | 80.2 | 86.8% | 70.2% | 81.4% | 71% | 32.1% | 98.7% | 77.6% | 46.1% | 97.7% | 21.6% | 51.1% | 70.1% | 94.4% | -11.9% (active) | 106% | 90.3% |
| CN(C)c1ccnc(CNCCSC2(c3ccccc3)c3ccccc3C=Cc3ccccc32)c1 | -30.6% (active) | 16.7% | 29.1 | 9.26% (active) | -87.4% (active) | -73.6% (active) | 0.815% (active) | -46.8% (active) | -84.7% (active) | -26.1% (active) | -27.1% (active) | -93.4% (active) | -49.5% (active) | -36.6% (active) | -30.7% (active) | -70.5% (active) | -96.5% (active) | -66.3% (active) | -80.8% (active) |
| NS(=O)(=O)c1ccc(CCNC(=O)CSc2ccc(-c3ccc(Br)cc3)nn2)cc1 | 47.2% | 70.3% | 81.2 | 75.9% | 51.4% | 52.9% | 62% | 75.3% | 83.6% | 71.1% | 36% | 75.9% | 85.2% | 87.7% | 72.5% | 59.9% | 79.2% | 38.5% | 77% |
